Consider seven molecules from PubChem BioAssay (NCI).

Common to all, as to assay: NCI-60 one-dose screen, 48 h (100 = growth as untreated, 0 = no growth, -100 = all killed)
One test has as its system SK-MEL-2 melanoma. The note with it: 10 µM unless noted.
Another test concerns EKVX NSCLC. The note with it: 10 µM unless noted.
Another test concerns SN12C renal. The settings on record: 10 µM unless noted.
Another test relates to UO-31 renal. The settings on record: 10 µM unless noted.
The next test deals with TK-10 renal. The settings on record: 10 µM unless noted.
The test system of a further test is ACHN renal. The settings on record: 10 µM unless noted.
The test system of the next test is A498 renal. The note with it: 10 µM unless noted.
In the next test the test system is CCRF-CEM leukemia. The settings on record: 10 µM unless noted.
Another test relates to MOLT-4 leukemia. The note with it: 10 µM unless noted.
Another test concerns SR leukemia. The note with it: 10 µM unless noted.
In another test the test system is RPMI-8226 leukemia. The note with it: 10 µM unless noted.
For the next test, the system named is OVCAR-8 ovarian. The settings on record: 10 µM unless noted.
A further test concerns OVCAR-5 ovarian. The settings on record: 10 µM unless noted.
In another test the test system is OVCAR-4 ovarian. The settings on record: 10 µM unless noted.
Another test has as its system SK-OV-3 ovarian. The note with it: 10 µM unless noted.
In a further test the test system is IGROV1 ovarian. The settings on record: 10 µM unless noted.
The subject of the next test is OVCAR-3 ovarian. The note with it: 10 µM unless noted.
For the next test, the system named is HS 578T breast. The settings on record: 10 µM unless noted.
The test system of the next test is NCI/ADR-RES ovarian. The note with it: 10 µM unless noted.
In the next test the test system is CAKI-1 renal. The settings on record: 10 µM.

Structures are written as SMILES. Compounds without any hit were thinned out: in the full panel of roughly 83,000, 20% have a hit.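 How to read the values: 0–100, growth inhibition (40 = 60% inhibited); 0, no net growth; -100 to 0, cell death (-40 = 40% of starting cells died; -100 = all dead).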 A number with no mark means an inactive call. Active and inactive are the calls of the source. The calls were made as follows: active = growth percent below 10; inactive = the rest.

For the molecule `CCCCCCCCCC[C@@H](C)[C@@H]1CC(=O)N[C@H]([C@@H](C)O)C(=O)N[C@@H](C)C(=O)N[C@H](C)C(=O)N[C@@H](CCC(N)=O)C(=O)N[C@H](Cc2ccc(O)cc2)C(=O)N[C@@H](C(C)CC)C(=O)O1` (stereo partly drawn), the growth with SK-MEL-2 melanoma was 65.5%; with EKVX NSCLC, 66.6%; in the test on SN12C renal, 66.5%; in the test on UO-31 renal, 79.6%; in the test on TK-10 renal it was 47.9%; in the test with ACHN renal it was 98.3%. Moreover, the growth with A498 renal is 64.3%; with CCRF-CEM leukemia, 63.2%; with MOLT-4 leukemia, 41.1%; in the test on SR leukemia, 75%; in the test on RPMI-8226 leukemia, 35.1%; in the test on OVCAR-8 ovarian it was 51.8%. Moreover, the growth was 92.2% in the test with OVCAR-5 ovarian; 30.9% with OVCAR-4 ovarian; 66.5% in the test with SK-OV-3 ovarian; 76.2% with IGROV1 ovarian; 48.4% in the test on OVCAR-3 ovarian; 89% in the test on HS 578T breast. Besides, the growth in the test with NCI/ADR-RES ovarian is 93.6%.
As for `CC(=O)NC(C)(C)C(=O)N[C@@H](C)C(=O)NC(C)(C)C(=O)N[C@@H](C)C(=O)NC(C)(C)C(=O)N[C@@H](C)C(=O)N[C@@H](CCC(N)=O)C(=O)NC(C)(C)C(=O)N[C@H](C(=O)NC(C)(C)C(=O)NCC(=O)N[C@@H](CC(C)C)C(=O)NC(C)(C)C(=O)N1CCC[C@H]1C(=O)N[C@H](C(=O)NC(C)(C)C(=O)NC(C)(C)C(=O)N[C@@H](CCC(N)=O)C(=O)N[C@@H](CCC(N)=O)C(=O)N[C@H](CO)CC1CCCCC1)C(C)C)C(C)C`, the growth is 5.52% [5 µM] (active) with SK-MEL-2 melanoma; 52% [5 µM] with EKVX NSCLC; 21.2% [5 µM] in the test on SN12C renal; 53.1% [5 µM] in the test with UO-31 renal; 38.8% [5 µM] in the test with TK-10 renal; 72.2% [5 µM] in the test with ACHN renal. For the same molecule, the growth was 52.3% [5 µM] with A498 renal; 55.6% [5 µM] in the test on CCRF-CEM leukemia; 55.1% [5 µM] with MOLT-4 leukemia; 43.6% [5 µM] in the test on SR leukemia; -3.49% [5 µM] (active) in the test with RPMI-8226 leukemia; 44.2% [5 µM] in the test with OVCAR-8 ovarian. Besides, the growth in the test with OVCAR-5 ovarian is 55.1% [5 µM]; with OVCAR-4 ovarian, 23.8% [5 µM]; in the test on SK-OV-3 ovarian it was 45.1% [5 µM]; in the test with OVCAR-3 ovarian, 35% [5 µM]; with HS 578T breast, 62.1% [5 µM]; with NCI/ADR-RES ovarian, 96.9% [5 µM].
For `CC(C)C[C@H]1C(=O)O[C@H](C(C)C)C(=O)N(C)[C@@H](C(C)C)C(=O)O[C@H](C(C)C)C(=O)N(C)[C@@H](C(C)C)C(=O)O[C@H](C(C)C)C(=O)N1C`, the growth is -17.8% (active) with SK-MEL-2 melanoma; 22.6% in the test with EKVX NSCLC; 8.19% (active) in the test on SN12C renal; -9.26% (active) with UO-31 renal; 11.9% in the test with TK-10 renal; 10% in the test with ACHN renal. Further, the growth was -6.04% (active) in the test on A498 renal; 11.3% with CCRF-CEM leukemia; 0.456% (active) with MOLT-4 leukemia; 14.4% in the test with SR leukemia; 16% in the test with OVCAR-8 ovarian; 17.7% in the test with OVCAR-5 ovarian. Also, the growth is 18.3% with OVCAR-4 ovarian; -9.29% (active) with SK-OV-3 ovarian; 37% with IGROV1 ovarian; 17.6% in the test with OVCAR-3 ovarian; 38.2% in the test with HS 578T breast; -1.7% (active) in the test on NCI/ADR-RES ovarian.
For the molecule `CC[C@@](C)(NC(=O)C(C)(C)NC(=O)[C@@H](NC(=O)[C@@H]1CCCN1C(=O)C(C)(C)NC(=O)[C@H](CC(C)C)NC(=O)CNC(=O)C(C)(C)NC(=O)[C@@H](NC(=O)C(C)(C)NC(=O)[C@H](CCC(N)=O)NC(=O)[C@H](C)NC(=O)C(C)(C)NC(=O)[C@H](C)NC(=O)C(C)(C)NC(=O)[C@@H]1CCCN1C(=O)C(C)(C)NC(C)=O)C(C)C)C(C)C)C(=O)N[C@@H](CCC(N)=O)C(=O)N[C@@H](CCC(N)=O)C(=O)N[C@H](CO)Cc1ccccc1`, the growth was -9.91% [4.25 µM] (active) with SK-MEL-2 melanoma; 71.6% [4.25 µM] with EKVX NSCLC; 12.8% [4.25 µM] with SN12C renal; 89.5% [4.25 µM] in the test with UO-31 renal; 90% [4.25 µM] in the test on TK-10 renal; 107% [4.25 µM] with ACHN renal. Moreover, the growth in the test with A498 renal was 54.9% [4.25 µM]; in the test with CCRF-CEM leukemia, 35.6% [4.25 µM]; in the test on MOLT-4 leukemia it was 8.53% [4.25 µM] (active); in the test on SR leukemia, 22.2% [4.25 µM]; with RPMI-8226 leukemia, -10.5% [4.25 µM] (active); with OVCAR-8 ovarian, 94.5% [4.25 µM]. Also, the growth is 44.9% [4.25 µM] with OVCAR-5 ovarian; 59.2% [4.25 µM] with OVCAR-4 ovarian; 31.3% [4.25 µM] with SK-OV-3 ovarian; 42.6% [4.25 µM] in the test with IGROV1 ovarian; 14.6% [4.25 µM] with OVCAR-3 ovarian; 52.1% [4.25 µM] in the test with HS 578T breast. Besides, the growth in the test on NCI/ADR-RES ovarian was 100% [4.25 µM].
`C[C@H]1[C@H](C)CC[C@]2(COC(=O)c3cccnc3)CC[C@]3(C)C(=CC[C@@H]4[C@@]5(C)CCCNC(C)(C)[C@@H]5CC[C@]43C)[C@H]12`: the growth with SK-MEL-2 melanoma was 98.6%; with EKVX NSCLC, 89.7%; in the test with SN12C renal it was 67.6%; with UO-31 renal, 59.3%; in the test on TK-10 renal, 79.9%; in the test with ACHN renal, 75.7%. Further, the growth in the test on CAKI-1 renal is 61.5%; with CCRF-CEM leukemia, 50.1%; in the test with MOLT-4 leukemia, 44%; in the test with SR leukemia, -8.33% (active); in the test with OVCAR-8 ovarian it was 86.2%; in the test with OVCAR-5 ovarian it was 90.9%. Further, the growth in the test with OVCAR-4 ovarian is 70.5%; in the test with SK-OV-3 ovarian, 92.5%; in the test with IGROV1 ovarian, 65%; in the test with OVCAR-3 ovarian it was 68.4%; in the test on HS 578T breast, 78.8%; in the test with NCI/ADR-RES ovarian, 88.5%.
Take `COc1cc(O)c2c(c1)[C@H]1O[C@@H]1C[C@H](O)[C@H](O)C(=O)/C=C\C[C@H](C)OC2=O`: the growth was 20.1% in the test on SK-MEL-2 melanoma; 51.8% in the test with EKVX NSCLC; 53.5% in the test on SN12C renal; 20.4% in the test with UO-31 renal; 48.6% with TK-10 renal; 45.4% in the test on ACHN renal. Further, the growth is 58.9% in the test with A498 renal; 22.2% in the test on CCRF-CEM leukemia; 33.6% with MOLT-4 leukemia; 22.3% in the test with SR leukemia; 24.5% with RPMI-8226 leukemia; 59.3% in the test on OVCAR-8 ovarian. Also, the growth with OVCAR-5 ovarian is 61.5%; with OVCAR-4 ovarian it was 27%; with SK-OV-3 ovarian, 80.2%; in the test with IGROV1 ovarian, 39%; in the test with OVCAR-3 ovarian, 32.1%; with HS 578T breast, 76.6%. Moreover, the growth in the test on NCI/ADR-RES ovarian was 78.7%.
Take `CCOC(=O)/C=c1\sc2n(c1=O)C1C(NN=2)N(CC)C(=O)N1CC` (stereo not drawn): the growth in the test on SK-MEL-2 melanoma was 76.7%; with EKVX NSCLC, 81.9%; in the test with SN12C renal it was 71.9%; in the test with UO-31 renal, 56.2%; in the test with TK-10 renal, 81.3%; with ACHN renal it was 44.5%. Further, the growth with CAKI-1 renal is 51.3%; with CCRF-CEM leukemia it was 53.4%; with RPMI-8226 leukemia, 64.6%; in the test on OVCAR-8 ovarian, 84.2%; in the test with OVCAR-5 ovarian, 84.8%; in the test with OVCAR-4 ovarian it was 91.2%. The growth in the test with SK-OV-3 ovarian is 89.2%; in the test with IGROV1 ovarian, 59.6%; with OVCAR-3 ovarian it was 14.8%; in the test with HS 578T breast, 61.5%; with NCI/ADR-RES ovarian, 53.1%.
